Where “and” joins values, the source holds several entries; their conditions need not be identical. Identical values can stand only once. About 79,000 compounds went through this panel and 15% of them were active in at least one assay; those are over-represented in the sample as a whole. A number with no mark means an inactive call. Calls of active or inactive are those of the source. Cut-off read from the data, not from the text of the source: active = growth inhibition above about 70%; inactive = the rest.
How the values were obtained:
[1] = NCI Yeast Anticancer Drug Screen. Data for the rad50 strain (AID 155);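 note: 0% = growth of vehicle-only cultures of the same strain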; conditions: S. cerevisiae rad50 strain growth inhibition; at 50.0 µM; stronger effect = higher value
How it was run: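 Vehicle-treated cultures provide the reference for the growth inhibition reported for compound-exposed, repair-deficient yeast.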

[2] = NCI Yeast Anticancer Drug Screen. Data for the mec2-1 strain (AID 157); conditions: S. cerevisiae mec2-1 strain, at 50.0 µM, stronger effect = higher value
How it was run: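 Yeast mec2-1 mutant treated with compound. Readout: growth inhibition vs vehicle controls.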

[3] = NCI Yeast Anticancer Drug Screen. Data for the sgs1 mgt1 strain (AID 161);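 note: 0% = growth of cultures given vehicle only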; conditions: S. cerevisiae sgs1 mgt1 strain, at 50.0 µM, stronger effect = higher value
How it was run: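 Mutant yeast exposed to compound; growth scored against vehicle-only wells.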

[4] = NCI Yeast Anticancer Drug Screen. Data for the cln2 rad14 strain (AID 165);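 note: 0% = growth equal to vehicle treated cultures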; conditions: S. cerevisiae cln2 rad14 strain, at 50.0 µM, stronger effect = higher value
How it was run: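 cln2 rad14 yeast strain; compound exposure; growth inhibition read vs vehicle controls.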

[5] = NCI Yeast Anticancer Drug Screen. Data for the bub3 strain (AID 167); conditions: S. cerevisiae bub3 mutant strain, at 50.0 µM, stronger effect = higher value
How it was run: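 Mutant yeast screening strain plus compound; vehicle-treated cultures serve as the 0% inhibition reference.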

[6] = NCI Yeast Anticancer Drug Screen. Data for the mlh1 rad18 strain (AID 175); conditions: S. cerevisiae mlh1 rad18 strain growth inhibition; at 50.0 µM; stronger effect = higher value
How it was run: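 Yeast w/ defined DNA-repair lesions; compound exposure; growth vs vehicle controls → % inhibition.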

| Compound | growth inhibition [1] | growth inhibition [2] | growth inhibition [3] | growth inhibition [4] | growth inhibition [5] | growth inhibition [6] |
| --- | --- | --- | --- | --- | --- | --- |
| COc1ccc(C(c2c(O)c3ccccc3oc2=O)c2c(O)c3ccccc3oc2=O)cc1 | -15.3% | -0.35% | -14.4% | -18.2% | 1% | -0.7% |
| CC(N)CN.CC(N)CN.[Cl-].[O]=[Os+2]=[O] (stereo not drawn) | -31% | -13.4% | -16.6% | 2.05% | -16.1% | -13.6% |
| NP(=S)(Oc1ccc(Cl)cc1)Oc1ccc(Cl)cc1 | 96.8% (active) | 65.1% | 97.7% (active) | 60.7% | 49.3% | 91.5% (active) |
| CCC[CH2][Sn]([CH3])([CH3])[CH2]CC[N+](C)(C)C | 21.3% | 5.55% | 16.9% | 45% | 10.8% | 13.5% |
| CC(C)c1cc2c(cc1O)C1(C)CCCC(C)(C)C1CC2=O (stereo not drawn) | 27.4% | 32.3% | 19.9% | 22.4% | 27.9% | 34.6% |
| NC(CCOCCP(=O)(O)O)C(=O)O (stereo not drawn) | -51.3% | -36.4% | -44% | -8% | -15.3% | -40.1% |
| CC(C)CCCC(C)CO[P+](=O)OCC(C)CCCC(C)C (stereo not drawn) | 31.9% | 7.4% | 18.5% | 20.4% | 5.8% | 1.25% |
| [Cl][Hg][c]1cccc(I)c1N=Nc1ccccc1 | 81.9% (active) | 21.3% | 66.2% | 4.9% | 2.25% | 69.8% |
| c1ccc2c(c1)sc1sc3ccccc3[n+]12 | 5.05% | -5.65% | 1.8% | 3% | 3.2% | -23.4% |
| CC(C)C(NC(=O)CCl)C(=O)O (stereo not drawn) | -9.2% | -0.2% | 5.75% | -11.4% | -2.55% | 0.3% |
| C#C[C@]1(O)CC[C@H]2[C@@H]3CCC4=C/C(=N/OC(=O)c5cccc6c(=O)c7ccccc7[nH]c56)CCC4[C@H]3CC[C@@]21CC (stereo partly drawn) | -15.8% | -35% | -30.4% | 23.2% | -29.1% | -45.6% |
| CC(=O)OC1(c2nccc3ccccc23)CCN(Cc2ccccc2)CC1 | 17.8% | 9.45% | 6.8% | -8.3% | 7.25% | 12% |
| COc1ccc2c(c1)C(=O)C(N)C2 (stereo not drawn) | 2% | 1.95% | 0.5% | -21.6% | 7.4% | 20.1% |
| O=C1CC(=O)N(C2CCC(C3CCCCC3)CC2)C(=O)N1 (stereo not drawn) | 14.1% | 4.85% | 27.5% | 1.35% | 22.3% | 5.75% |
| CCCC(C)C1(C)C(=O)NC(=O)N(C)C1=O (stereo not drawn) | 4.35% | 18.1% | 0.15% | 11.8% | 1.05% | -11.9% |
| CCC(C(=O)NC1CN2CCC1CC2)c1ccccc1 (stereo not drawn) | -6.25% | -23.3% | -27.4% | -3.15% | -2.6% | -13.2% |
| C1CC[N-]CC1.C1CC[N-]CC1.[Cl][Pd][Cl] | 1.25% | 8.8% | 13% | -23.6% | 10.8% | 15.4% |
| CCN1C[C@]2(COC)[C@H](O)C[C@H](OC)[C@]34C1[C@H]([C@H](OC)[C@H]23)[C@]1(OC(C)=O)[C@H]2[C@@H](OC(=O)c3ccccc3)[C@](O)(C[C@H]24)[C@@H](OC)[C@@H]1O | 14.6% | -4% | 5.8% | -6.85% | 24.9% | -69.3% |
| O=C(O)c1cccc(P(=O)(O)O)c1 | 14.3% and 9.3% | -19.3% and -12.9% | -5.25% and 17.4% | 2.35% and 28.6% | -4% and -10.6% | 2.55% and -0.35% |

| Compound | growth inhibition [1] | growth inhibition [2] | growth inhibition [3] | growth inhibition [4] | growth inhibition [5] | growth inhibition [6] |
| --- | --- | --- | --- | --- | --- | --- |
| CC(=O)OC1CC2(C)C3(CO3)C1OC1C=C(C)C(=O)C(O)C12CO (stereo not drawn) | -10.4% | -3.95% | 2.75% | 26.5% | 8.7% | 11.3% |
| CN(C(=[Se])[Se]C(=[Se])N(C)C1CCCCC1)C1CCCCC1 | 19.4% | 5% | 8.35% | 18.4% | 0.4% | 12.6% |
| S=c1[nH]c2ccccc2[nH]1.[Zn+2] | 13.2% | 10.3% | 18.2% | 10.2% | -21.4% | -5.35% |
| COC(=O)/C=C/[C@@H]1[C@H](C)N1S(=O)(=O)c1ccc(C)cc1 (stereo partly drawn) | -9.7% | -11.3% | 11.7% | 6.95% | 13.9% | -23.5% |
| C=CCN1CCC23c4c5ccc(O)c4OC2C(=NN=C2CCC4(O)C6Cc7ccc(O)c8c7C4(CCN6CC=C)C2O8)CCC3(O)C1C5 (stereo not drawn) | 3.4% | 2.5% | 10% | 27.4% | 2.1% | 32.2% |
| O=C1CCC(=O)N1[N+](=O)[O-] | -17.2% | -10.2% | -18.8% | 2.95% | -2.45% | -16% |
| CN1CCOC(c2ccccc2)c2ccsc2CC1 (stereo not drawn) | 17.2% | -5% | 35.2% | 0% | 9.4% | 16.8% |
| NCCc1cc2c3c(c1)CCCN3CCC2 | 96.5% (active) | 96.5% (active) | 94.5% (active) | 88.7% (active) | 94.9% (active) | 98.2% (active) |
| OCC(Br)(Br)Br | 44.4% | -4.3% | 19.5% | 3.7% | -2.55% | 27.9% |
| Nc1ncnc2c1ncn2C1OC(CO)C2NP(=O)(N(CCCl)CCCl)OC21 (stereo not drawn) | 6.1% and 16.9% | -6.2% and 1.7% | -22.1% and -19.3% | -8.1% and 5.15% | -6.15% and -15.6% | -38% and -8.55% |
| COC(=O)CNP(=O)(NCC(=O)OC)N(CCCl)CCCl | -8.2% | -14.8% | -18.6% | 5.2% | -1.65% | 5.7% |
| CC1(C)SC2C(NC(=O)COc3ccccc3)C(=O)N2C1C(=O)O (stereo not drawn) (tested in a mixture with another compound) | -3.75% | 8.1% | 2.3% | -24.4% | -2.15% | 10% |
| CN(C)c1ccc(C=Cc2ccc([N+](=O)[O-])cc2)cc1.[C-]#[O+].[C-]#[O+].[C-]#[O+].[Cr] | -16.1% | -5.1% | -11.6% | 24.8% | -7.35% | -10.1% |
| CSCCC([NH-])C(=O)O.CSCCC([NH-])C(=O)O.[Cu+2] (stereo not drawn) | -18.1% | 7.95% | -9.2% | -33.3% | -13.1% | -2.5% |
| CCOP(=O)(NC12CC3CC(CC(C3)C1)C2)OCC | -1.5% | 8.2% | -7.5% | 5.25% | 19.6% | -18.2% |
| O=NNc1ccc2ccccc2n1 | -17.1% | 23.5% | -2% | 14.6% | 3.2% | -6.95% |
| O=[As](O)(O)Cc1cccc(F)c1 | -3.8% | -7.8% | -6.65% | -46.5% | 2.1% | -8.35% |
| C[CH2][Sn]1([CH2]C)[O]C(=O)[O][Sn]([CH2]C)([CH2]C)[O]1 | -30.1% | 0.95% | -30.2% | -5.05% | -6.05% | -53.3% |
| Cc1cc(OCC2=NCCN2)c(C)c(C)c1Cl | 44.3% | 26.9% | 36.1% | 51% | 9.2% | 79.3% (active) |
